Bioassay records: PubChem, National Center for Advancing Translational Sciences (NCATS)
Shown are actives, neighbours in structure and some others; about 3.2% of the full set was active somewhere.
GLP1R cytotox: cytotoxicity in counter-screen for GLP-1R inverse agonists | HEK293 cAMP-luciferase reporter cells, luminescence, 24 h | 410,000 compounds, 0.13% hits | AID 624418 | Potency, µM (top dose mostly 38.3 µM), for the others: top-dose activity change, negative = inhibition, actives largely listed as inhibitors;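 also: loss of luciferase light is scored as toxicity; % is scaled to controls: 0 for no effect and ±100 for the full control effect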
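MLSMR compounds, 24 hr on cells at 37 deg C/5% CO2; luminescence after luciferase reagent (12 min RT). Inhibition counted as the undesired cytotoxic outcome.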
ClpP mod: qHTS Assay for Activators of ClpP | purified B. subtilis ClpP, FRET peptide cleavage, 20 min | 340,000 compounds, 1.9% hits | Potency, µM (highest dose often 57.5 µM), for inactives: at the top dose activity change, negative = active | ATP-dependent Clp protease proteolytic subunit (Bacillus subtilis (strain 168)), P80244 | AID 651965, 2013; active = well fitted falling curve with a large enough effect; inconclusive = small, poorly fitted or top-dose-only effect; inactive = no such curve, though single readings can be large or run the other way; also: the source files actives as falling curves though it sought activators and does not explain the sign; nearly all actives have a fitted effect of over 65% in size
Target sequence (P80244 whole entry, looked up): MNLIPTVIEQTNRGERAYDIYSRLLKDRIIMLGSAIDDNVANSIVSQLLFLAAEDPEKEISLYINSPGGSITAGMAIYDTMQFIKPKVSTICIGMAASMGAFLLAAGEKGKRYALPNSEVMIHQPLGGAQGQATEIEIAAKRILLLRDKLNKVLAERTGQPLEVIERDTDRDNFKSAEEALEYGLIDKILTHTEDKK
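FRET quenching reversal measured ClpP activation: 10 microg/mL B. subtilis ClpP at pH 8 with the FRET-FV decapeptide, read at 430 nm after 320 nm excitation. The 20-min minus 0-min signal was scaled between DMSO/no-enzyme wells and ADEP (5.8 microM final).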
GLP-1R inv ag: GLP-1 receptor (human) inverse agonism. HEK293 GLP-1R CRE-luciferase, luminescence, 24 h; GLP-1R form is constitutively active. Potency, µM (doses to about 38.3 µM), inactives show at the highest dose activity change, negative = inhibition, hits mostly inhibitors. 410,000 compounds, 1.6% hits; also: % is scaled to controls: 0 for no effect and ±100 for the full control effect; nearly all actives have a fitted effect of over 55% in size
Target sequence (P43220 whole entry, looked up): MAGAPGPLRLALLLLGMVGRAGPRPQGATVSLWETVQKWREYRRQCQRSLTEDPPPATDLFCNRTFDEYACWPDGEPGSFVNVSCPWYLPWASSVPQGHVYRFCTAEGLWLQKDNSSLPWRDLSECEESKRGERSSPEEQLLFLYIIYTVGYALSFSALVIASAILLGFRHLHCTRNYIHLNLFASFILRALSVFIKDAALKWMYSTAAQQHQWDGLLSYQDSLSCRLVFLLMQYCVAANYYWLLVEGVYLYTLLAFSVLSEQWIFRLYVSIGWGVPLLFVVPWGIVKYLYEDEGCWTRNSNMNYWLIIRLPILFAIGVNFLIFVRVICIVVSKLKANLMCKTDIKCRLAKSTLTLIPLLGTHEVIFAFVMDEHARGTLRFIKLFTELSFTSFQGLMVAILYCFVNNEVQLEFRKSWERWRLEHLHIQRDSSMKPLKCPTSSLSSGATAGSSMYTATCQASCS
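Seeding at 200 cells/uL, 12 h culture, 24 hr compound treatment, then luciferase reagent and a luminescence read; cells are HEK293 stably expressing a constitutively active GLP-1R plus cAMP-responsive luciferase.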
GLP-1R agonist: GLP-1 receptor (human) agonism. AID 624172. Potency, µM (titrated, usually from 45.6 µM), inactives show at the highest dose activation, usual class: activators. HEK293 GLP-1R CRE-luciferase, luminescence, 4-6 h; cells express a hypersensitive GLP-1R form. P43220. 380,000 compounds, 0.007% hits; also: % of control where 0% means no effect
The depositor's hits bear a star; ? = inconclusive; . = no result shown. Unless noted, calls follow the shape of the dose curve; as a rule, active = well fitted curve in the direction sought with a large enough effect; inconclusive = small, poorly fitted or top-dose-only effect, or another doubt; inactive = no such curve, though single readings can be large; an effect the other way counts as inactive or inconclusive. Potency is read from the fitted curve at half-maximal effect.

SMILES	GLP1R cytotox	ClpP mod	GLP-1R inv ag	GLP-1R agonist
c1ccc(Cn2ncc3ccccc32)cc1	-21%	-1%	26%	1%
CCCCN(C)CCCNC(=O)c1cc(=O)[nH]c2ccc(S(=O)(=O)N3CCCCC3)cc12	-9%	-5%	4%	.
Cc1nc2nc(NC(=O)CC(C)C)[nH]n2c(=O)c1Cc1ccccc1	1%	0%	11%	.
COCCN(C(=O)COC(=O)c1ccccc1Nc1ccccc1)c1c(N)n(Cc2ccccc2)c(=O)[nH]c1=O	-14%	.	13µM*	8%
Cn1cc(CN2CCC(C(=O)Nc3ccc(Oc4ccccc4F)cc3)CC2)cn1	23%	-2%	11µM*	-3%
COc1ccc(OC)c(NC(=O)c2c(NC(=O)CNCc3ccco3)sc3c2CCC3)c1	-10%	16µM*	-1%	-8%
Cc1cc(C)n(-c2nc3ccccc3nc2Nc2cc(C(=O)O)ccc2C)n1	4%	0%	4%	.
Cc1ccc(CNC(=O)c2cc(S(=O)(=O)N3CCCC(C)C3)cn2C)cc1 (centres undefined)	1%	1%	-9%	1%
N#Cc1c(/N=C/c2ccc(-c3ccc(C(=O)O)c(Cl)c3)o2)sc2c1CCCC2	-6%	35µM*	9%	5%
C=C(c1nc2ccccc2s1)C1Cc2cccc3c2N(CCC3)C1 (centres undefined)	.	0%	.	.
O=C(Cn1c(SCc2ccccc2F)nc2ccncc21)Nc1ccccc1C(F)(F)F	-10%	-24%	-26%	.
O=C(CN1CCOCC1)Nc1ccc(OCc2ccccc2)cc1	0%	-6%	-1%	-2%
CC(C)CN(C(=O)COC(=O)c1cccnc1Cl)c1c(N)n(Cc2ccccc2)c(=O)[nH]c1=O	-10%	28µM*	0%	-3%
C[C@@H]1CN([C@H](C)CO)C(=O)c2cc(NC(=O)C3CCCCC3)ccc2O[C@@H]1CN(C)Cc1ccncc1	3%	-4%	7%	-2%
CN1CCN(c2ccccc2NC(=O)c2ccc(-c3ccc(Cl)c(Cl)c3)o2)CC1	3%	-1%	-5%	1%
O=C(NCC(O)COc1ccc([N+](=O)[O-])cc1)Nc1ccccc1 (centres undefined)	?	.	-20%	9%
Cc1ccc(Cn2c(=O)n(Cc3ccc(Cl)cc3)c(=O)c3cccnc32)cc1	-19%	?	-6%	.
CCOC(=O)C1(Cc2cccc(OC)c2)CCN(Cc2ccccc2OC)CC1	-4%	.	?	12%
CNC(=S)N1N=C(c2ccc(C)cc2)CC1c1ccc(OC)cc1 (centres undefined)	-4%	1%	10µM*	-3%
CN1CCN(c2ccc(NC(=O)c3ccc4ccccc4c3)cc2)CC1	64%	.	2µM*	1%
Cc1ccc(NS(=O)(=O)c2cccc(C(=O)N3CCCCCC3)c2)cc1	9%	0%	?	7%
CSc1cccc(NC(=O)Cn2c(=O)n(Cc3ccccc3)c(=O)c3sc4ccccc4c32)c1	0%	?	14%	1%
CCOc1cc(S(=O)(=O)NCC2OCCc3ccccc32)c(OCC)cc1-n1cnnn1 (centres undefined)	-1%	13µM*	0%	12%
O=C(NC12CC3CC(CC(C3)C1)C2)c1ccc(-c2ccc(Br)cc2)o1	53%	32µM*	?	-4%
COc1ccc(OC)c(-c2cc(C(=O)N3CCc4ccccc4C3)no2)c1	10%	25µM*	0%	?
SMILES	GLP1R cytotox	ClpP mod	GLP-1R inv ag	GLP-1R agonist
O=C(NN=C1C2CC3CC(C2)CC1C3)c1cc(Cl)ccc1O	15%	28µM*	21%	-30%
O=C(NCC(c1cccs1)N1CCc2ccccc21)c1ccccc1 (centres undefined)	?	-2%	7.1µM*	-2%
CC(Oc1ccccc1)C(=O)N1CCN=C1SCc1cccc(F)c1 (centres undefined)	-1%	0%	?	-2%
CC1(C)CC(N=c2cc(-c3ccccc3)oc3ccc(Cl)cc23)CC(C)(C)N1	-25%	5%	3.5µM*	-3%
O=C(CN1CCNCC1)NC1CCCCC1	.	.	.	1%
CCOC(=O)N1CCN(C(=O)c2cccn3c(=O)c4sccc4nc23)CC1	-9%	25µM*	6%	-13%
CC(C)(C)c1cc(C(=O)Nc2ccc(F)cc2)n(Cc2ccc(F)cc2)n1	?	-1%	2.8µM*	-5%
CCCCn1cc(S(=O)(=O)c2ccc(C)cc2)c(=O)c2cc(F)c(N3CCCCC3)cc21	2%	?	13%	.
CC(C)c1ccc(C(=O)Nc2cccc3cccnc23)cc1	-10%	1%	0%	8%
O=C(Cc1c(O)c2ccccc2[nH]c1=O)NCc1cccc(F)c1	-7%	28µM*	0%	8%
N#C/C(=N/Nc1ccc([N+](=O)[O-])cc1)C(=N)N1CCCCC1	11µM*	-1%	?	5%
CN(C)CCNC(=O)c1cc2sc3ccccc3c2s1	?	.	3.2µM*	2%
COc1cccc(CNCc2ccc(OC)cc2OC)c1	-17%	0%	-9%	6%
CC(=O)c1cc(CC=C(C)C)c(O)c(CC=C(C)C)c1O	-14%	28µM*	?	1%
Cc1cc(C)c(C)c(OCC(=O)Nc2ccc(S(=O)(=O)Nc3nc(C)cc(C)n3)cc2)c1	5%	-3%	-21%	.
FC(F)c1nc2nc(Cl)c(Cl)nc2[nH]1	-10%	-27%	14µM*	10%
Cc1ccc(SC/C(O)=C(\C#N)c2nc3ccccc3s2)cc1	-3%	25µM*	11%	-8%
Cc1ccc(NC(=O)c2cnn3c2NC(=C2CC2)C=C3C(F)F)cc1C	.	-4%	.	.
CCOc1ccc(-c2cccc(NS(=O)(=O)c3ccc(Cl)s3)c2)nn1	-4%	1%	17%	.
CCC(CC)C(=O)Nc1ccccc1SCc1cc(=O)c2cccc(C)c2[nH]1	1%	-1%	7%	.
COc1ccccc1C1CN=NC12CCCc1ccccc1C2=O (centres undefined)	-5%	1%	7.1µM*	-6%
CCOC(=O)c1cnc(SCC(=O)c2ccc(C)cc2)nc1N	18%	-5%	-2%	0%
CO/N=C\CC(=O)Nc1ccc(Oc2ccccc2)cc1	-23%	.	1.3µM*	10%
Cc1cc2oc(C(=O)Nc3ccc(S(=O)(=O)Nc4onc(C)c4C)cc3)cc(=O)c2cc1C	20%	-3%	7%	.
COc1ccc(C2=C(C)C(=O)N(Cc3ccc(C(=O)Nc4ccc(F)cc4C)cc3)S2(=O)=O)cc1	?	4%	?	.
CN(C)c1ccc(-c2nc(-c3ccco3)no2)cc1[N+](=O)[O-]	3%	-1%	0%	.
CC(=O)Nc1ccc(OC(C)=O)cc1	.	.	.	3%
